SW480 rereplic: A quantitative high throughput screen for small molecules that induce DNA re-replication in SW480 colon adenocarcinoma cells; SW480 DNA re-replication, Hoechst DNA content imaging, 48 h; Potency, µM (top dose mostly 46.1 µM), for inactives: at the top dose re-replication activation, actives largely listed as activators; actives 1.8% (n = 340,000); AID 624297, 2012; further: potency means the concentration at half of the fitted maximal effect; % of control where 0% means no effect; nearly all actives have a fitted effect of over 55% in size
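Quantitative HTS format with DMSO vehicle controls; 48 hr drug incubation at 37 C, then 40 min Hoechst staining and scanning imager measurement at 405 nm excitation.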
IL1B secr inh: qHTS for Inhibitors of Inflammasome Signaling: IL-1-beta AlphaLISA Primary Screen; THP-1 LPS/ATP IL-1B secretion, AlphaLISA, 16 h; active compounds read low; activity change, % at 57.5 µM; actives 4.7% (n = 360,000); in the data active means activity change below about -50%; inconclusive means mostly about -30% to -49%; further: on the % scale 0 is the no-effect control and ±100 the full control effect
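THP-1 cells pretreated 1 hr with compounds (up to 57.5 uM final), then stimulated with LPS (250 ng/mL final) plus ATP (1.25 mM final); secreted IL-1B measured by AlphaLISA after 16 hr, decreased signal indicating inhibition.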
RORgamma inh: qHTS for inhibitors of ROR gamma transcriptional activity; Drosophila S2 Gal4-RORgamma UAS-luciferase reporter, 20 h; Potency, µM (highest dose often 53.6 µM), inactives show top-dose activity change, negative = inhibition, most hits filed as inhibitors; actives 5.4% (n = 310,000); AID 2551, 2010; further: potency means the concentration at half of the fitted maximal effect; on the % scale 0 is the no-effect control and ±100 the full control effect; nearly all actives have a fitted effect of over 60% in size
Target sequence (P51450 whole entry, looked up, the tested form may be a part): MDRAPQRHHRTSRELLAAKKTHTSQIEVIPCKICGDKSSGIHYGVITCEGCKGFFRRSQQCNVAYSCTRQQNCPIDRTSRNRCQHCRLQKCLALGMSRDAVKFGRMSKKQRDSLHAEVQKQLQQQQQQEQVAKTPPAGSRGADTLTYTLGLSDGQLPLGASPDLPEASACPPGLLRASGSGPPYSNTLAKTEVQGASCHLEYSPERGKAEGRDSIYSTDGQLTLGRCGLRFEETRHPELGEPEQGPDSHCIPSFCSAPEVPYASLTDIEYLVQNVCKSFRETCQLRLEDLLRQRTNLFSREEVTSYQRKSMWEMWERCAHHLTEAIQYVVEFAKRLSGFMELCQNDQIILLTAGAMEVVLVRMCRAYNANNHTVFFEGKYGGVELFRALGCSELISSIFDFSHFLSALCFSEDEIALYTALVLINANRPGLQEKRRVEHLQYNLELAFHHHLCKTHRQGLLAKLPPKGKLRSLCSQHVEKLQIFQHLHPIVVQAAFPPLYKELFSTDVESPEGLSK
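In this cell-based reporter format, copper sulfate (700 uM final) drives Gal4–ROR gamma fusion expression from a metallothionein promoter in Drosophila Schneider cells; compounds preincubated 1 hr, reporter read after 20 hr at ambient temperature.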
VP16 counter: VP16 counterscreen qHTS for inhibitors of ROR gamma transcriptional activity. Drosophila S2 Gal4-VP16 UAS-luciferase, luminescence, 20 h. Potency, µM (doses to about 53.6 µM), for the others: at the highest dose activity, negative = inhibition, hits mostly inhibitors. AID 2546, 2010. actives 3.5% (n = 310,000);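 further: Gal4-VP16 expression switched on by copper sulfate through the metallothionein promoter; potency means the concentration at half of the fitted maximal effect; on the % scale 0 is the no-effect control and ±100 the full control effect; nearly all actives have a fitted effect of over 50% in size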
MCF10A rereplic: A quantitative high throughput screen for small molecules that induce DNA re-replication in MCF 10a normal breast cells; actives 2.9% (n = 350,000); MCF 10A DNA re-replication, Hoechst nuclear intensity, 48 h; Potency, µM (highest dose often 46.1 µM), for inactives: at the top dose activity, positive = re-replication, most hits filed as activators; further: potency means the concentration at half of the fitted maximal effect; % of control where 0% means no effect; nearly all actives have a fitted effect of over 50% in size
* hit, by the source's call; u = inconclusive; x = no result given; [ ] = remark or other dose. Hits are enriched below; roughly 11% of the tested compounds scored in any of these assays. Unless noted, the call rests on the fitted dose curve; in most records, active means well fitted curve in the direction sought with a large enough effect; inconclusive means small, poorly fitted or top-dose-only effect, or another doubt; inactive means no such curve, though single readings can be large; an effect the other way counts as inactive or inconclusive.

SMILES | SW480 rereplic | IL1B secr inh | RORgamma inh | VP16 counter | MCF10A rereplic
Cc1ccccc1OCC(=O)NC(=S)Nc1cccc2cc(O)ccc12 | 24% | -12 | -58% | u | u
Cc1cccc(NC(=O)CSc2cc(C)c(C#N)c3nc4ccccc4n23)c1 | 2.9µM* | 50 | 0.79µM* | u | 5%
NCCCC[C@H]1CN=C(N)N1CCCCC1CCCCC1 | -5% | -64* | x | x | 5%
CO[C@@H]1C=CO[C@]2(C)Oc3c(C)c(O)c4c(O)c(c(C=NN5CCN(C)CC5)c(O)c4c3C2=O)NC(=O)C(C)=CC=C[C@H](C)[C@H](O)[C@H](C)[C@H](O)[C@H](C)[C@H](OC(C)=O)[C@H]1C | x | x | -13%[16.9 µM] | -3%[17 µM] | x
CN(C)CCNC(=O)c1cc(Br)ccc1Cl | 13% | 62 | 0% | -13% | 0%
CCN1C(=O)c2cccc3c(S(=O)(=O)N(C(=O)c4ccncc4)c4ccc(OC)cc4)ccc1c23 | -10% | 56 | u | 7.9µM* | u
CCc1nc(SCC(=O)N2CC(=O)Nc3ccccc32)c2c(C)c(C)sc2n1 | 18% | 29 | -3% | 0% | 17%
COc1ccc(Cn2c(=S)[nH]c3ccccc32)cc1 | 19% | 10 | 10µM* | u | -3%
COc1cccc(OC)c1OCCN1CCC(C(=O)NC(c2ccccc2)c2ncccc2C)CC1 (stereo not given) | x | 0 | x | x | x
CCOC(=O)c1cnc2ccc(OCC)cc2c1NCc1cccnc1 | 0% | u | 10% | -9% | 23µM*
Cc1ccccc1CSc1nccn1-c1ccccc1 | 18% | -20 | 2.5µM* | 13µM* | 9%
CCNC(=S)Nc1nc2c(cc1C(=O)OCC)CCCC2 | 2% | 9 | 0.56µM* | 1.8µM* | -2%
COc1ccc(-c2csc(N(CCCN(C)C)C(=O)c3ccccc3F)n2)cc1 | -3% | u | -20% | -12% | -4%
Cc1ccc(S(=O)(=O)N2CCC(=O)N(C(COCc3ccc(C(F)(F)F)cc3)Cc3ccccc3)CC2)cc1 (stereo not given) | 25% | -17 | 22% | 2% | 3.7µM*
Cc1cc(NC(=O)CSc2nc(-c3ccco3)cc(C(F)(F)F)n2)n(-c2ccccc2)n1 | u | 45 | 28% | 14% | 10µM*
C=C(C)C1COc2cc3oc(=O)ccc3cc2O1 (stereo not given) | x | x | 17% | -6% | x
CCOC(=O)c1c(NC(=O)C(C)N2CCN(C(=O)c3ccco3)CC2)sc2c1CCCC2 (stereo not given) | 21% | -57* | -35% | 11µM* | 15µM*
OCCN1CC(O)C(O)C(O)C1CO (stereo not given) | 4% | x | 16% | -9% | 4%
Cc1nnc(SCC(=O)N2CCN(S(=O)(=O)c3ccccc3)CC2)s1 | -5% | 0 | -7% | 2% | 0%
Cc1cnn(-c2nc(-c3ccccc3)cc(-c3ccccc3)n2)c1 | u | x | 3.2µM* | 11µM* | 1%
COc1ccccc1CCC(=O)OCC(=O)Nc1ccc(C(N)=O)cc1 | 0% | 19 | 8% | -2% | -13%
COc1ccc(NC(=O)n2ncc3c(C)cccc32)cc1OC | 7% | u | 1.1µM* | u | -4%
CC(=O)OCC(=O)[C@@]12OC3(CCCC3)OC1CC1C3CCC4=CC(=O)C=C[C@@]4(C)[C@]3(F)C(O)C[C@]12C (stereo not given in full) | -3% | x | 3.5µM* | -11% | 4%
CCCNc1nc(N2CCCC2)nc(N2CCCC2)n1 | u | -65* | -26% | 23% | 2%
COc1ccc(S(=O)(=O)NCC(=O)N(CC(=O)NCc2ccco2)Cc2ccccc2)cc1 | -2% | 1 | -1% | -2% | 5%
SMILES | SW480 rereplic | IL1B secr inh | RORgamma inh | VP16 counter | MCF10A rereplic
O=C(NCC(c1cccs1)N1CCOCC1)c1cc(S(=O)(=O)N2CCOCC2)c(Cl)cc1Cl (stereo not given) | u | -5 | x | x | 4%
COc1cccc(/C=C2\CCC(C3CCCC3)C2=O)c1OC (stereo not given) | u | 45 | -19% | -5% | u
COc1ccc(C2=Nn3c(nnc3-c3cccc(OC)c3OC)SC2)cc1 | x | x | -3% | 0% | x
CSc1ccccc1OCc1cc(C(=O)N2CCCC2c2nonc2C)no1 (stereo not given) | -9% | -29 | 30% | -4% | 2%
COc1ccc(C(=O)c2ccc(Br)cc2)cc1 | -3% | -18 | 34% | -18% | -1%
C/C(Cl)=C\Cn1c(NCCCn2ccnc2)nc2c1c(=O)n(C)c(=O)n2C | -4% | 9 | -11% | 6% | 2%
CC1CCC2C(=O)N3C(CCC(C)[C@H]3c3cccc(N4CCCC4=O)c3)C(=O)N2C1c1cccc(N2CCCC2=O)c1 (stereo not given in full) | x | x | 11%[10 µM] | -11%[10 µM] | x
CCc1c(C)c(C#N)c2nc3ccccc3n2c1NC | -2% | 15 | 13% | 2% | 0%
CCC(C)C(=O)Nc1nccs1 (stereo not given) | 1.5µM* | 15 | 5.6µM* | 18µM* | 2%
O=C(COC(=O)c1cc([N+](=O)[O-])ccc1Cl)NC1CCCC1 | -3% | -11 | 1% | -3% | -3%
O=C(Nc1nnc([C@@H]2C[C@H](O)[C@@H](CO)O2)s1)Nc1cccc2c1CCCC2 | x | 15 | x | x | x
CC(C)(C)c1ccc(C(=O)Nc2ccc(CC(=O)O)cc2)o1 | -5% | 3 | 0.79µM* | 0.79µM* | 0%
COc1cc(NC(=S)NC(C)(C)C)c(OC)cc1Cl | 3% | 49 | 5µM* | u | u
CCCCCCSc1cccc(-c2nc3ccccn3c2NCc2ccccc2)c1 | u | -30 | x | x | 21µM*
C[C@H]1CN([C@@H](C)CO)S(=O)(=O)c2ccc(/C=C/c3ccccc3)cc2O[C@H]1CN(C)C(=O)NC1CCCCC1 | x | -55* | x | x | x
CC(/C=C/c1ccco1)=N\NC(=O)COc1ccc(C)c(C)c1 | -4% | 59 | u | 8.9µM* | -1%
CCCCNC(=S)Nc1ccc(Cl)cc1 | 3% | -9 | 7.1µM* | u | 15%
O=C(CSc1nc2ccccc2c(=O)[nH]1)Nc1ccc(N2CCOCC2)cc1 | 3% | 7 | -37% | u | 6%
CCOC(=O)N/N=C\c1ccc([N+](=O)[O-])s1 | u | -1 | -14% | 3% | 10%
O=C(CC1CC2CCC1C2)N1CCN(S(=O)(=O)c2ccccc2F)CC1 (stereo not given) | 0% | 6 | x | x | 0%
CCCOC(=O)Nc1nc2ccccc2o1 | -21% | 18 | 14µM* | u | -1%
CCn1c(=O)c2cc(C(=O)N(C)c3cc(C)ccc3OC)sc2c2ccccc21 | u | -84* | -3% | 2% | u
